Source: PubChem BioAssay (NCI)
This is part of a sample that, as a whole, favours compounds with a hit. Of some 83,000 tested, about 20% had one in any assay.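 Single-concentration screen, 48 h exposure, 96-well plates. Endpoint: percent growth. Below 10 = active.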 Activity calls are given as the source filed them.

tested on: SK-MEL-28 melanoma; assay: NCI-60 one-dose screen, 48 h (100 = growth as untreated, 0 = no growth, -100 = all killed); details: 10 µM unless noted

| Structure (SMILES) | growth |
| --- | --- |
| O=C(CSc1nc2ccc([N+](=O)[O-])cc2[nH]1)Nc1ccc(F)c(Cl)c1 | 22% (inactive) |
| Cc1cc(C)c(O)c(CNCCCCCCNCc2cc(C)cc(C)c2O)c1 | -82.6% (active) |
| CS(=O)(=O)c1cccnn1 | 117% (inactive) |
| Cc1ccc(S(=O)(=O)Nc2ccccc2)cc1N | 100% (inactive) |
| Nc1cc(C(=O)O)[nH]c(=S)n1 | 96.7% (inactive) |
| COc1ccc(-c2nc3ccccn3c2/C=C/C(=O)c2cc(OC)c(OC)c(OC)c2)cc1OC | 29.1% (inactive) |
| O=C(Nc1cccc2cccnc12)c1cc(C(=O)c2ccc(Cl)cc2)n2ccc(-c3ccncc3)cc12 | 98.2% (inactive) |
| Cc1cccc(C[C@H](NC(=O)Nc2ccc(C)cc2F)C(=O)N[C@@H]2C(=O)N3C[C@H](O)C[C@H]3C(=O)N3CCN(C)C[C@H]3C(=O)N[C@@H](C)C(=O)N3C[C@H](C)C[C@H]3C(=O)O[C@H]2C)c1 | 47.9% (inactive) |
| O=C1COCCN1c1ccc(NCc2cn(Cc3cccc4ccccc34)c3ccccc23)cc1 | 92.6% (inactive) |
| COc1ncnc2c(-c3ccccc3)cn(COCc3ccccc3)c12 | 77.9% (inactive) |
| O=C1CN(Cc2ccc(C(=O)NO)cc2)C(=O)[C@@H](Cc2ccccc2)N1 | 105% (inactive) |
| CC(C)C1=NOC(=O)C1=Cc1cn(-c2ccco2)nc1-c1ccccc1 | 99% (inactive) |
| c1ccc(-c2nnc(-c3c[nH]c4ncccc34)s2)cc1 | 99.6% (inactive) |
| COCCCNc1nc(NC(=O)c2cc(Br)cc(C(F)(F)F)c2)cc(-c2cccnc2)n1 | 98.6% (inactive) |
| CCn1cc(-c2cc(-c3ccc(Cl)cc3)nc(N)n2)c(-c2ccc(Br)cc2)n1 | 61.3% (inactive) |
| CCOC(CNC(=O)c1cccc([N+](=O)[O-])c1)OCC | 106% (inactive) |
| Cc1cccc([N+](=O)[O-])c1I | 114% (inactive) |
| CCOc1cc(NC(=O)c2ccccc2)c(OCC)cc1N | 118% (inactive) |
| CN(C)CCOc1ccc(/C(=C(/CCCl)c2ccccc2)c2ccccc2)cc1 | -30.3% (active) |

| Structure (SMILES) | growth |
| --- | --- |
| Nc1nc(N)c2c(n1)NC(c1ccc(F)cc1)C1CCc3ccccc3C1=N2 (stereo not drawn) | 93.4% (inactive) |
| CNC(=O)c1cc(Oc2ccc3nc(NC(=O)c4ccc5ncccc5c4)sc3c2)ccn1 | 101% (inactive) |
| CC1(C)CC[C@]23CC[C@]4(C)[C@H](CC[C@@H]5[C@@]6(C)C/C(=C/c7ccncc7)C(=O)C(C)(C)[C@@H]6CC[C@]54C)[C@H]2[C@H]1OC3=O | 87.7% [100 µM] (inactive) |
| CC1=CC[C@@H]2C(C)(C)C(=O)CC[C@@]2(C)[C@@H]1COc1ccc2ccc(=O)oc2c1 | 87.7% (inactive) |
| COc1ccc(/C=C/C=C\C(=O)c2ccc(-n3ccnc3)cc2)cc1 | 104% (inactive) |
| CCc1cccc(Cl)c1 | 106% (inactive) |
| Cc1ccc(S(=O)(=O)n2cc(C(=O)C(=O)N3CCCCC3)c3ccccc32)cc1 | 172% (inactive) |
| Cn1cc(-c2noc(-c3cn(C)c4ncc(F)cc34)n2)c2cc(Cl)ccc21 | 85.8% (inactive) |
| O=C(Nc1cccc2ccccc12)c1cc2ccccc2cc1O | 45.7% (inactive) |
| C#C[C@]1(O)CC[C@H]2[C@@H]3CC=C4c5nc(Nc6ncccn6)sc5CC[C@]4(C)[C@H]3CC[C@@]21C | -41.4% (active) |
| CC(=O)OC[C@]12CC[C@@H](C(=O)CBr)[C@@H]1[C@H]1CC[C@@H]3[C@@]4(C)CCCNC(C)(C)[C@@H]4CC[C@@]3(C)[C@]1(C)CC2 | -86.7% [100 µM] (active) |
| O=S(=O)(c1ccc(N/N=C\c2ccccc2Cl)cc1)c1ccc(N/N=C/c2ccccc2Cl)cc1 | 94.2% (inactive) |
| Nc1nc(Cl)c2ncn(Cc3cc4c(cc3I)OCO4)c2n1 | 87.7% (inactive) |
| Cc1ccc2c(c1)/C(=N\N=C/c1cn(C(C)C)c3ccccc13)C(=O)N2 | 73.4% (inactive) |
| O=C1CC(c2ccccc2)Cc2nc3ccc(Cl)cc3cc21 (stereo not drawn) | 50.6% (inactive) |
| C=C(C)[C@@H]1CC[C@]2(C(N)=O)CC[C@]3(C)[C@H](CC[C@@H]4[C@@]5(C)CC[C@H](O)C(C)(C)[C@@H]5CC[C@]43C)[C@@H]12 | 0.379% [100 µM] (active) |
| COc1ccc(-c2cc(-c3ccc(Cl)cc3)nc(SCCCCCCC(=O)NO)n2)cc1 | 57.6% (inactive) |
| Cc1cc[n+](CCCCCCCCCC[n+]2ccc(C)cc2)cc1 | 101% (inactive) |
| CCCSc1nc(N)nc2nc[nH]c12 | 126% (inactive) |
